aSyn 5UTR act: Activators via SNCA 5'UTR binding, MLPCN | alpha-synuclein 5'UTR reporter, activators screen | activity score, % (tested at 7.5 µM), hits read low | hit rate 7.1% among 300,000; in the data active = activity score below about -60%
Numbers stand for hits; 0 = inactive. These entries were drawn from the full list.

SMILES | aSyn 5UTR act
O=C(Nc1nc(-c2ccc3c(c2)OCCO3)cs1)C1CCCC1 | -150.8
C=CCOC(=O)/C(=C\c1ccccc1)NC(=O)c1ccc(C)cc1 | -175.1
COc1ccc(NC(=O)Nc2cccc(C)n2)cc1 | -201
Cc1nn(Cc2c(F)c(F)c(F)c(F)c2F)c(C)c1NC(=O)c1ccc(COc2cc(Cl)ccc2Cl)cc1 | -133.0
COc1ccc(/C=C/c2nc(-c3ccccc3O)n[nH]2)cc1OC | -132
O=C(C(Cl)c1ccccc1)N1CCCC1 (stereo unspecified) | -112.1
CC(=O)c1ccc(OCC(=O)c2cc(C)n(-c3ccc4c(c3)OCO4)c2C)cc1 | -65
Cn1c(=O)[nH]c(=O)c2c1nc(Br)n2Cc1cccc(Br)c1 | -70.1
Cc1cc(C)c2c(N)c(C(=O)Nc3cccc(C)c3C)sc2n1 | -268.2
CC(=O)Nc1ccccc1C(=O)C(=O)Nc1cccc(F)c1 | -149
CN(C)c1ccc(/C=N\NC(=O)c2csnn2)cc1 | -146.1
CC(C)(C)c1ccc(/C=C/C(=O)Nc2ccncc2)cc1 | -77
Cc1ccc(C(=O)n2c(N)nc3ccccc32)cc1 | 0
COc1ccc(-c2csc(NC(=O)COC(=O)c3ccco3)n2)cc1 | -140
Cc1nc(NC(=O)C23CC4CC(CC(C4)C2)C3)sc1Cc1ccc2c(c1)OCO2 | -183.7
COc1ccc(-c2cn3c(n2)CCC3)cc1 | -90.9
O=C(N/N=C/c1ccc2c(c1)OCO2)c1cccc2ccccc12 | -109
COc1ccc(-c2cc(C(F)F)n3ncc(C(=O)N4CCc5ccccc54)c3n2)cc1 | 0
Cc1cccc2sc(NC(=O)c3ccc(Cl)s3)nc12 | -199
O=C(Nc1ccon1)c1cc2c(s1)CCCC2 | -113.3
COc1ccc(/C(N)=N/OC(=O)c2ccc(C)c([N+](=O)[O-])c2)cc1OC | -126.0
CC(C)(C)n1cnc2cc(NC(=O)c3cccs3)ccc21 | -133.6
O=C(c1ccc2oc(CCCc3ccccc3)nc2c1)N1CCCC(CCCO)C1 (stereo unspecified) | -65
COc1cc(/C=C2/C(=N)N3C(c4ccccc4)=CSC3=NC2=O)ccc1OCC(=O)O | -68
O=C(CSc1nc2cc(Cl)ccc2s1)c1ccco1 | -210
SMILES | aSyn 5UTR act
Cc1cc(C(=O)CSc2nc3ccccc3c(=O)[nH]2)c(C)n1CC1CCCO1 (stereo unspecified) | -115
O=C(CCl)Nc1cccc2ncccc12 | -95.4
Cn1c(SCc2ccc(C#N)cc2Cl)nc2ccccc21 | -176
CCCC(=O)c1ccc(N2CCCC2)c(F)c1 | -139
O=C(c1ccc(Cl)cc1)C(CN1CCCC1)c1ccccc1 (stereo unspecified) | -155
Cn1ncc2c(O/N=C(\N)c3ccc(C(C)(C)C)cc3)ncnc21 | 0
O=C(NC(=S)Nc1ccccc1)c1ccc(Br)o1 | -286.5
N#C/C(=C/c1ccncc1)c1nc2ccccc2s1 | -89.1
CCN(CC)c1ccc(/C=N/N=C(N)N)c(O)c1 | 0
O=C(NC1CCCCC1)c1cc(-c2cccs2)on1 | -160.9
Nc1nc(-c2ccc(Br)s2)c(Br)s1 | -76.6
Cn1cccc1C(=O)NCCc1ccc(Cl)cc1 | -162
Nc1nc(F)nc2c1ncn2[C@@H]1O[C@H](CO)[C@@H](O)[C@H]1O | 0
COc1cc([C@@H]2c3cc4c(cc3[C@H](O)[C@H]3COC(=O)[C@H]23)OCO4)cc(OC)c1OC | 0
CCN(CC)c1ccc(/C=C/c2ccc3ccc(OC)cc3[n+]2CC)cc1 | -86.5
Cc1cc(NS(=O)(=O)c2ccc(NC(=O)c3cc4c(=O)n5ccccc5nc4s3)cc2)nc(C)n1 | -79
CCN(CC)c1ccc2c(cc1=O)[C@@H](NC)CCc1cc(OC)c(OC)c(OC)c1-2 | 0
CC(C)(C)C(=O)Oc1ccc2cc(-c3ccc4ccccc4n3)c(=O)oc2c1 | -157
CC(C)(C)C(=O)O/N=C(\N)COc1cccc(Cl)c1 | -125
Brc1ccc(-c2nnc(-c3cccnc3)o2)cc1 | -143.8
O=C(Cn1ccsc1=NC(=O)C(F)(F)F)c1ccccc1 | -123
CC(=O)Nc1ccc2nc(-c3cccs3)[nH]c2c1 | -110
COc1ccc(C(C#N)N2N=C(c3ccccc3)CC2c2ccccc2)cc1OC (stereo unspecified) | -182
O=C(Nc1ccc(Br)cc1)c1ccc2ncsc2c1 | -128
COc1ccc2nc(SCC(=O)Nc3ccc4sc(C)nc4c3)c(C#N)cc2c1 | -147.8
SMILES | aSyn 5UTR act
c1ccc(-c2ccc(-c3nc(-c4ccccn4)no3)cc2)cc1 | 0
COc1ccc(C2=NN(CN3C(=O)C(=O)c4ccccc43)C(c3ccc(C)cc3)C2)cc1 (stereo unspecified) | -116
Cc1ccccc1OCc1occc1C(=O)Nc1cccc(-n2cnnn2)c1 | -91.5
Cc1ccc(NC(=O)/C(Cl)=C/c2ccccc2)cc1C | -156
CNC(C)C#Cc1ccc2oc3cc(C)c(C)cc3c(=O)c2c1 (stereo unspecified) | -196
O=C(Nc1nnc(SCc2ccccc2F)s1)C1=COCCO1 | -117
O=C(Nc1nc(-c2ccccn2)cs1)c1ccccc1-n1cnnn1 | 0
C=CCn1c(C)cc(-c2csc(NC(=O)C3=COCCO3)n2)c1C | -89.4
COc1ccc(-c2cc(C(=O)N3CCCc4ccccc43)no2)cc1 | -107
O=C(N/N=C/c1ccc([N+](=O)[O-])o1)c1cc(-c2cccc(Br)c2)nc2ccccc12 | -82.6
O=C(NCCc1ccccc1)c1ccc(Cl)nc1 | -169.5
CCN(CC)Cc1c(O)ccc2cc(-c3nc4ccccc4n3C)c(=O)oc12 | -74
COCCNC(=O)c1cc2c(s1)-c1ccc(Cl)cc1SC2 | -103.9
O=C(/C=C/Nc1ccc(F)cc1Br)c1ccccc1 | 0
CC(C)c1cc(C(=O)Nc2cccnc2)no1 | -85
Cc1ccc(C(=O)Nc2sc3c(c2C#N)CCCCC3)cc1C | -191
CC(C)c1ccc(NC(=O)c2ccc(Br)o2)cc1 | -148.5
Nc1ccc2oc(-c3cccc4ccccc34)nc2c1 | 0
CCOC(=O)C(=O)Nc1nc(-c2ccc3c(c2)CCN3C(=O)C2CC2)c(C)s1 | -76
O=c1c2ccccc2nnn1CSc1nnc2ccccn12 | -93
C/C(=N\Nc1cccc([N+](=O)[O-])c1)c1cc2ccccc2o1 | -165.5
COc1ccc2cc(C(=O)NCc3ccccc3)[nH]c2c1 | -65.5
Cc1ccc(-c2nnc(CSc3nnc(C)s3)o2)cc1 | -79
COc1ccc(/C=N/NC(=O)Cc2cccs2)cc1 | -69.7
O=C1C2C3C=CC(C4CC34)C2C(=O)N1/N=C/c1ccc([N+](=O)[O-])s1 (stereo unspecified) | -85
SMILES | aSyn 5UTR act
COc1cccc(/C=N/n2cnc3cc(C)c(C)cc32)c1OC | -97.3
COC(=O)C[C@](O)(CCCC(C)(C)O)C(=O)O[C@@H]1C(OC)=C[C@]23CCCN2CCc2cc4c(cc2[C@H]13)OCO4 | 0
CCOC(=O)C1(Cc2cccc(OC)c2)CCN(Cc2cccc(OCC)c2O)CC1 | -69
CSc1nc(-c2ccc(N(C)C)cc2)c(C#N)c(=O)n1C | -71.9
Cc1ccc(/C=N/NC(=O)c2ccccn2)o1 | -74.3
COc1ccc(-c2nnc(SCC(=O)c3ccc[nH]3)o2)cc1 | -107

Source: PubChem BioAssay
